High-throughput results: PubChem, National Center for Advancing Translational Sciences (NCATS)
Hits are enriched below; roughly 10% of the tested compounds scored in any of these assays.
L3MBTL1 inh: L3MBTL1 (human) inhibition; AlphaScreen L3MBTL1–H3K9me1 peptide binding; Potency, µM (top dose mostly 57.1 µM), actives largely listed as inhibitors; 230,000 tested, 0.66% active; AID 485360; further: nearly all actives have a fitted effect of over 60% in size
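AlphaScreen proximity signal between nickel-chelate acceptor and streptavidin donor beads (final 10 ug/mL) reports binding of 50 nM L3MBTL1 to 75 nM biotin-H3 K9me1 peptide; complex incubated with compounds 30 min at room temperature; cefsulodin titration as control.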
G9a block: G9a (human) methyltransferase inhibition; Q96KQ7; G9a H3K9 monomethylation, AlphaScreen, 2 h; Potency, µM (doses to about 102 µM), actives largely listed as inhibitors; 350,000 tested, 8.8% active; further: nearly all actives have a fitted effect of over 75% in size
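G9a (20 nM) preincubated 15 min RT with compounds, then 500 nM biotinylated H3K9 peptide and 20 uM SAM added; 2 h RT reaction. Monomethyl-H3K9 product detected by AlphaScreen with anti-H3K9me1 antibody, streptavidin donor and anti-rabbit IgG acceptor beads.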
JMJD2A Tudor inh: JMJD2A Tudor domain (human) inhibition; Potency, µM (doses to about 114 µM), usual class: inhibitors; 390,000 tested, 4.4% active; AlphaScreen JMJD2A-Tudor / H3K4me3 peptide binding; O75164; further: nearly all actives have a fitted effect of over 50% in size
Target sequence (O75164 whole entry, looked up, the tested form may be a part): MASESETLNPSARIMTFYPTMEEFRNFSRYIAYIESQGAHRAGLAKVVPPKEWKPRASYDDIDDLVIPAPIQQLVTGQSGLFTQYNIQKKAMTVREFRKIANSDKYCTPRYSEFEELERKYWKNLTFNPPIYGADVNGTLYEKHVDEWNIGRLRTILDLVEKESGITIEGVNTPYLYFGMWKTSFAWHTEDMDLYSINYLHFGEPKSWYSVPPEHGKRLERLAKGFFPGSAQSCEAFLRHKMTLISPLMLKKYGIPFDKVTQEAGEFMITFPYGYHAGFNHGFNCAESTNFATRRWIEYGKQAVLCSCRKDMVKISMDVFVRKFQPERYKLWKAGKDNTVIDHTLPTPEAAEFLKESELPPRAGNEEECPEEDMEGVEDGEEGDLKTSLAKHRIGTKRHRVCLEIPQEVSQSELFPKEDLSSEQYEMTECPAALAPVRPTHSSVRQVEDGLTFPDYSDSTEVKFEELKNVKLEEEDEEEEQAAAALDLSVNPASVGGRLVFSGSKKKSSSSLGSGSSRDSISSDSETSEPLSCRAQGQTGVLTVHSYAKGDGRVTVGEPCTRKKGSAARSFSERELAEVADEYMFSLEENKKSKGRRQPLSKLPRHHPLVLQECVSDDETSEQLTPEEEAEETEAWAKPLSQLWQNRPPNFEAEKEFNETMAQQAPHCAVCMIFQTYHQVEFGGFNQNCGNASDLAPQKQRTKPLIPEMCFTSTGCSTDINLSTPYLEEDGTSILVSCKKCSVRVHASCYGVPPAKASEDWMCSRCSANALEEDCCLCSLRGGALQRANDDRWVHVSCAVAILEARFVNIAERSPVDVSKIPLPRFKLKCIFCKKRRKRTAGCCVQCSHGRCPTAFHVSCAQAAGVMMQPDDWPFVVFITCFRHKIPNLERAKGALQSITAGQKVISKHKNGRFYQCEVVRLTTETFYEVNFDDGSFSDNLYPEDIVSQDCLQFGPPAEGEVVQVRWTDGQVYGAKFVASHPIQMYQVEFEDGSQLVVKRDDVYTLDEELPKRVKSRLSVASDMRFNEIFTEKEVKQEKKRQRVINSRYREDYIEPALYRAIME
BAZ2B inh: inhibitors of human BAZ2B bromodomain; AID 504333; 360,000 tested, 4.4% active; AlphaScreen BAZ2B-H3K14Ac peptide displacement; Q9UIF8; Potency, µM (series often up to 114 µM), usual class: inhibitors; further: nearly all actives have a fitted effect of over 60% in size
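Compounds, titrated to a top concentration of 110 uM, were incubated 30 min at room temperature with preformed BAZ2B/acetyl-K14 H3 peptide complex (50 nM each). Proximity signal was measured by AlphaScreen after 20 min with beads.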
HP1b binding inh: inhibitors of HP1-beta chromodomain binding to methylated histone tails. P83916. AlphaScreen HP1-beta / biotin-H3K9me3 peptide binding. Potency, µM (series often up to 114 µM), usual class: inhibitors. 390,000 tested, 0.56% active; further: nearly all actives have a fitted effect of over 70% in size
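Compound inhibition of the preformed complex between 50 nM HP1-beta and 50 nM biotinylated H3K9me3 peptide was read by AlphaScreen. Buffer was PBS pH 7.4 with 0.01% Tween-20. Incubations ran 30 min at room temperature, with 10 ug/mL donor/acceptor beads.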
GLS inhibitor: blocks human kidney-isoform glutaminase activity | AID 624170 | 410,000 tested, 0.21% active | Potency, µM (top dose mostly 45.5 µM), most hits filed as inhibitors | O94925 | GLS enzymatic activity, qHTS titration
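Compounds were pin-transferred onto hKGA, after which L-glutamine (1 mM solution) and a detection mix of glutamate oxidase, HRP and Amplex Red were added. Initial and 30 min RT fluorescence reads were collected.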
Of the large screens only hits and unclear results are named; the others gave an inactive call; ! = not confirmed by another sample. The call rests on the fitted dose curve; in most records, active means well fitted curve in the direction sought with a large enough effect; inconclusive means small, poorly fitted or top-dose-only effect, or another doubt; inactive means no such curve, though single readings can be large; an effect the other way counts as inactive or inconclusive.

O=C1/C(=C\c2ccc(O)c(O)c2)SC(=S)N1Cc1ccccc1	G9a block 4µM, JMJD2A Tudor inh 2.2µM, BAZ2B inh 8.9µM, HP1b binding inh 10µM (no result: L3MBTL1 inh)
CC1=C(C(=O)O)N2C(=O)C(NC(=O)c3ccc(F)cc3)C2SC1 (stereo not given)	G9a block 0.89µM, JMJD2A Tudor inh inconclusive
CC(C)OC(=O)c1c(NC(=O)c2cccc(C(F)(F)F)c2)sc2c1CCCC2	G9a block inconclusive (no result: L3MBTL1 inh)
CCOC(=O)C(c1ccccc1)C(Nc1ccc(F)cc1)c1ccccn1 (stereo not given)	none
O=C(NC(NCc1ccccn1)(C(F)(F)F)C(F)(F)F)c1ccco1	L3MBTL1 inh inconclusive, JMJD2A Tudor inh 0.708µM, BAZ2B inh 50.1µM
CCOC(=O)c1c(C)[nH]c(C(=O)N/N=C/c2cc([N+](=O)[O-])ccc2O)c1C	G9a block inconclusive, JMJD2A Tudor inh 79.4µM, BAZ2B inh 44.7µM (no result: L3MBTL1 inh)
COc1ccc(OC)c(NC(=O)C(C)n2nc(C)c3c(C)n(-c4ccccc4)nc3c2=O)c1 (stereo not given)	none (no result: L3MBTL1 inh)
CCn1cc(C(=O)O)c(=O)c2cc(OC)ccc21	G9a block inconclusive, JMJD2A Tudor inh 8.9µM, BAZ2B inh inconclusive
COCCN(C(C)=O)c1nnc(-c2cnccn2)s1	none
CCS(=O)(=O)Nc1c(C(=O)OC)[nH]c2ccccc12	none
CC(/C=C1\SC(=S)N(C(C(=O)O)C(C)C)C1=O)=C\c1ccccc1 (stereo not given)	JMJD2A Tudor inh inconclusive, BAZ2B inh 25.1µM (no result: G9a block)
O=C(N/N=C/C(Cl)=C/c1ccc([N+](=O)[O-])cc1)C(=O)Nc1ccc(C(=O)O)cc1	G9a block 50µM, BAZ2B inh inconclusive, HP1b binding inh inconclusive
COc1ccc(OC)c(NC(=O)Cn2c(=O)c3cccn3c3ccccc32)c1	none (no result: L3MBTL1 inh)
CC(=O)Nc1ncc(N=Nc2cccc(C(F)(F)F)c2)s1	G9a block 44.7µM (no result: L3MBTL1 inh)
Cc1cc(S(=O)(=O)N2CCCC(N3CCOCC3)C2)c(C)cc1Cl (stereo not given)	G9a block 45µM
Cc1cc(C)n2nc(C(=O)OCC(=O)c3cc(C)n(C)c3C)nc2n1	L3MBTL1 inh inconclusive, G9a block 45µM, JMJD2A Tudor inh 56µM, BAZ2B inh 50µM, GLS inhibitor inconclusive
O=C(c1ccc(Cl)cc1Cl)N1CCC(c2nc3c(nnn3Cc3ccco3)c(=O)[nH]2)CC1	G9a block 44.7µM
Cc1ccc(NC(=O)Cn2ccn(-c3ccccc3)c(=O)c2=O)cc1	none (no result: L3MBTL1 inh)
Cc1c(N=C/C=C2\N(C)c3ccccc3C2(C)C)c(=O)n(-c2ccccc2)n1C	none
O=C(O)c1cccc(-c2nc3ccccc3[nH]2)c1	none
Cc1cc(C)n2nc(CNC(=O)c3ccc(Cl)cc3)nc2n1	none (no result: L3MBTL1 inh)
COc1cccc(-c2nc(N3CCN(C)CC3)c3ccccc3n2)c1O	G9a block inconclusive, JMJD2A Tudor inh inconclusive, BAZ2B inh inconclusive
COc1ccccc1-c1nccc(NCc2cccnc2)n1	none (no result: L3MBTL1 inh, JMJD2A Tudor inh, BAZ2B inh, HP1b binding inh, GLS inhibitor)
NC(=O)N/N=C/c1c(Sc2nnnn2-c2ccccc2)nc2ccccn2c1=O	G9a block 50µM
CCC(=O)N1CCc2cc(S(=O)(=O)NC(CC(C)C)C(=O)Nc3cc(C)ccc3OC)ccc21 (stereo not given)	none (no result: L3MBTL1 inh, BAZ2B inh)
O=C(COc1ccc(F)cc1)Nc1cc(Cl)ccc1-n1cncn1	G9a block 56µM
O=C(CCS(=O)(=O)c1ccc(F)cc1)Nc1nc(-c2ccncc2)cs1	G9a block 7.9µM, HP1b binding inh inconclusive, GLS inhibitor inconclusive (no result: L3MBTL1 inh)
Cc1cccc(S(=O)(=O)N2CCN(S(=O)(=O)c3ccc4c(c3)OCCO4)CC2)c1	none (no result: L3MBTL1 inh, G9a block, BAZ2B inh, HP1b binding inh, GLS inhibitor)
Cc1ccc(NC(c2ccc(Cl)cc2)c2nnc(-c3cccc(F)c3)o2)cc1C (stereo not given)	none (no result: L3MBTL1 inh)
Cn1nc(-c2ccc(Cl)cc2)c2cc(C(=O)N3CCOCC3)sc21	none (no result: L3MBTL1 inh)
COc1ccccc1CNC(=O)CCc1c(C)nn(-c2ccc(N3CCOCC3)nn2)c1C	none (no result: L3MBTL1 inh)
O=C(/C=C/c1ccccc1)c1ccc2c(c1)OCO2	none
NC(=O)[C@@H]1CCCNc2c(F)cc([N+](=O)[O-])cc2C(=O)N[C@@H](CO)C(=O)N[C@@H](Cc2ccc(O)cc2)C(=O)N1	G9a block inconclusive
O=[N+]([O-])c1ccc(-c2cnc(SC(c3ccccc3)c3ccccc3)[nH]2)cc1	G9a block 12.6µM, JMJD2A Tudor inh inconclusive, BAZ2B inh 39.8µM, HP1b binding inh inconclusive
CC1CC(C)CN(CCCSc2ccccc2)C1 (stereo not given)	G9a block inconclusive, JMJD2A Tudor inh 28µM, BAZ2B inh inconclusive, HP1b binding inh inconclusive
CCOC(=O)Cn1c(=O)n(CC2CCCO2)c2nc(-c3ccc(C(C)C)cc3)nc(C(N)=O)c21 (stereo not given)	none (no result: L3MBTL1 inh)
Cc1cccc(NC(=O)Cn2c(=O)n(CC3CCC(C(=O)NCCc4ccccc4)CC3)c(=O)c3ccccc32)c1 (stereo not given)	none (no result: L3MBTL1 inh)
C/C(=N/NC(=O)c1ccccc1O)c1ccc(N2C(=O)C3CCCCC3C2=O)cc1 (stereo not given)	none
Cc1c(C(=O)N(Cc2ccco2)Cc2ccccc2Cl)oc2ccc(F)cc12	none (no result: L3MBTL1 inh)
CC1CCc2ccccc2N1CC(=O)Nc1cccc(S(=O)(=O)N2CCCC2)c1 (stereo not given)	G9a block 20µM, JMJD2A Tudor inh inconclusive
Cc1ccc(-c2noc(CNC(=O)COc3cc(C)c(Br)c(C)c3)n2)cc1	none (no result: L3MBTL1 inh)
CSc1nnc(Nc2ccccc2C)s1	G9a block 28.2µM (no result: L3MBTL1 inh)
CCS(=O)(=O)NCCc1sc2nc(-c3ccc(OC)cc3)nn2c1C	none (no result: L3MBTL1 inh)
COc1cc(CNCc2ccccn2)ccc1OCc1c(Cl)cccc1Cl	L3MBTL1 inh inconclusive, JMJD2A Tudor inh inconclusive, BAZ2B inh 89.1µM
COc1ccc(NC(=S)NCCc2c[nH]c3ccccc23)cc1	BAZ2B inh 44.7µM
CCC(=O)Nc1nc(C)c(-c2csc(Nc3cccc(C(=O)O)c3)n2)s1	G9a block 45µM, BAZ2B inh inconclusive, GLS inhibitor inconclusive
CO[C@@]1(NC(=O)Cc2cccs2)C(=O)N2C(C(=O)O)=C(COC(N)=O)CS[C@@H]21	L3MBTL1 inh inconclusive, G9a block inconclusive, JMJD2A Tudor inh 56.2µM, BAZ2B inh 50.1µM, GLS inhibitor 11.2µM!
Fc1ccc2c(c1)C(c1ccc(N3CCOCC3)cc1)=NNC(c1cccs1)=N2	G9a block 20µM, JMJD2A Tudor inh 25.1µM, BAZ2B inh 35.5µM
COc1cccc(/C(O)=C2/C(=O)C(=O)N(Cc3cccnc3)C2c2ccco2)c1 (stereo not given)	G9a block 45µM, JMJD2A Tudor inh inconclusive
CCOC(=O)C1(CCOc2ccccc2)CCN(Cc2ccc(OC)c(O)c2)CC1	none (no result: G9a block)
CCOC(=O)/C(=N\Nc1ccccc1)S(=O)(=O)c1ccccc1	G9a block inconclusive, JMJD2A Tudor inh inconclusive (no result: L3MBTL1 inh)
